Measurements: PubChem BioAssay AID1240 (Sanford-Burnham Center for Chemical Genomics, 2008)
The campaign covered roughly 50,000 compounds. About 800 (1.6%) showed an effect of 50% or more. This is one part of a sample in which strong results are shown more often than they occur.

Target: Bcl-2-like protein 10 (Homo sapiens) (UniProt Q9HD36)
Test: TR3 peptide-Bcl-B binding displacers, biochemical primary FP assay, phenotype converters (AID 1240);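 note: 0% = Bcl-B with tracer peptide and DMSO and 100% = tracer peptide lacking Bcl-B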
Settings: GST-Bcl-B / FITC-TR3 peptide fluorescence polarization; stronger effect = higher value; compound at 3.75 mg/L

Bcl-2-like protein 10 (Homo sapiens), sequence (Q9HD36 whole entry, looked up): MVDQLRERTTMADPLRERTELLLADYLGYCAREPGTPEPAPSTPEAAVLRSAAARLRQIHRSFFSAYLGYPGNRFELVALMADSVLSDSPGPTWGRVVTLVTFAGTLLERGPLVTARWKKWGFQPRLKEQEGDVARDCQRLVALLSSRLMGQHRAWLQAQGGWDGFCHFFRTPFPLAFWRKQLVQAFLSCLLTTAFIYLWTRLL

**Q.** With `N#Cc1c(/N=C/c2cc([N+](=O)[O-])c(N3CCOCC3)cc2N2CCOCC2)sc2c1CCCC2` as the molecule, how does the displacement read?
**A.** 14.5%

**Q.** With `CCOc1cc(/C=C2/SC(=S)N(C)C2=O)ccc1OS(=O)(=O)c1ccc(C)cc1` as the molecule, how does the displacement read?
**A.** -1.9%

**Q.** For `O=C1CCCCC1Oc1ccc2c(-c3ccccc3)cc(=O)oc2c1` (stereo not given), which displacement is on record?
**A.** -9.6%

**Q.** `O=C(CCCN1C(=O)/C(=C\c2cccs2)SC1=S)Nc1cccnc1` was tested. Which displacement did it give?
**A.** -0.9%

**Q.** For `Cc1cc(C=C2C(=O)c3ccccc3C2=O)c(C)n1-c1cccnc1`, which displacement is on record?
**A.** -15.5%

**Q.** `CC(=O)CC(c1ccccc1)S(=O)(=O)c1ccccc1C` (stereo not given) was tested. Which displacement did it give?
**A.** 0.2%

**Q.** Which displacement does the source give for `COc1ccc(/C=C2/SC(=O)N(CC(=O)Nc3ccc(C)c(C)c3)C2=O)cc1OC` here?
**A.** 67%

**Q.** `O=C(Nc1ccc2oc(-c3ccccc3)nc2c1)c1ccncc1` was tested. Which displacement did it give?
**A.** -3.2%

**Q.** `O=C(Nc1ccc2c(c1)OCO2)C(=O)Nc1ccc2c(c1)OCO2` was tested. Which displacement did it give?
**A.** 21.3%

**Q.** For `CN1CCN(Cc2c(O)ccc3cc(-c4nc5ccccc5[nH]4)c(=O)oc23)CC1`, which displacement is on record?
**A.** 125%

**Q.** `CCOC(=O)C1=C(C)N=c2s/c(=C\c3ccc(OC)cc3)c(=O)n2C1c1ccc(Cl)cc1` (stereo not given) was tested. Which displacement did it give?
**A.** 18.8%

**Q.** For `O=C(Nc1ccccc1C(=O)O)c1ccc(N2C(=O)C3C4C=CC(C4)C3C2=O)cc1` (stereo not given), which displacement is on record?
**A.** -3.6%

**Q.** With `O=C(Nc1ccccc1Br)C1CC(=O)N(c2ccccc2)C1` (stereo not given) as the molecule, how does the displacement read?
**A.** 77.5%

**Q.** For `COc1ccc(NC(=O)CN(c2cc(OC)ccc2OC)S(C)(=O)=O)cc1`, which displacement is on record?
**A.** 13.1%

**Q.** How did the displacement turn out when `O=C(NC(=S)Nc1ccc(-c2nc3ncccc3o2)cc1)c1ccco1` was run?
**A.** 112%

**Q.** `Cc1cc2nc3s/c(=C/c4ccc5c(c4)OCO5)c(=O)n3c2cc1C` was tested. Which displacement did it give?
**A.** -11.4%

**Q.** `COc1cc(/C=C2/SC(=S)NC2=O)ccc1OCc1ccc(I)cc1` was tested. Which displacement did it give?
**A.** -8.4%

**Q.** How did the displacement turn out when `COc1ccc(-c2ccc(/C=C/C(=O)c3ccc(Cl)cc3)o2)cc1` was run?
**A.** -16.7%

**Q.** With `O=C(Cn1cc(/C=C2\NC(=O)NC2=O)c2ccccc21)Nc1ccccc1` as the molecule, how does the displacement read?
**A.** 7.5%

**Q.** `O=C1NC(=S)N/C1=C/c1cccc(O)c1` was tested. Which displacement did it give?
**A.** -6.7%

**Q.** For `CCOc1cc(/C=C2/C(=O)NC(=O)N(c3ccccc3)C2=O)ccc1OCc1ccc([N+](=O)[O-])cc1`, which displacement is on record?
**A.** 75.9%

**Q.** For `Cc1ccc(C(=O)Nc2ccc(C(=O)O)cc2)cc1S(=O)(=O)NC1CCCCC1`, which displacement is on record?
**A.** -11.1%

**Q.** Which displacement does the source give for `COc1ccccc1/C=C1\SC(=S)N(C2CCS(=O)(=O)C2)C1=O` (stereo not given) here?
**A.** 137%

**Q.** With `CCc1ccccc1NC(=O)c1c(NC(=O)c2ccccc2Br)sc2c1CCC2` as the molecule, how does the displacement read?
**A.** -4.1%

**Q.** Which displacement does the source give for `COc1ccc(N2C(=O)/C(=C/c3ccc(OC)c(OC)c3)SC2=S)cc1` here?
**A.** 6.5%

**Q.** With `Cc1ccc(-c2nnc3s/c(=C\c4ccccc4Cl)c(=O)n23)cc1` as the molecule, how does the displacement read?
**A.** 30.3%

**Q.** With `O=[N+]([O-])c1ccc(N2CCN(S(=O)(=O)c3ccccc3)CC2)cc1NCCc1ccccc1` as the molecule, how does the displacement read?
**A.** 7.8%

**Q.** `Cc1ccc(N2C(=O)NC(=O)/C(=C\c3ccc(-c4ccc(C)c([N+](=O)[O-])c4)o3)C2=O)cc1` was tested. Which displacement did it give?
**A.** 151%

**Q.** With `Cc1cc(C)cc(N2C(=O)NC(=O)/C(=C\c3cn(C)c4ccccc34)C2=O)c1` as the molecule, how does the displacement read?
**A.** 144%

**Q.** For `COc1cccc(NC(=O)c2cc(Cl)ccc2Cl)c1`, which displacement is on record?
**A.** 11.1%

**Q.** How did the displacement turn out when `COC(=O)c1cc(C(=O)Nc2ccccn2)cc([N+](=O)[O-])c1` was run?
**A.** -1.3%

**Q.** For `CC(C)COc1ccc(C(=O)Nc2ccc(Cl)cc2)cc1`, which displacement is on record?
**A.** 13.1%

**Q.** For `CC(=O)Nc1ccccc1NC(=O)COc1ccccc1C`, which displacement is on record?
**A.** 11.1%

**Q.** How did the displacement turn out when `Cc1cc2nc(-c3ccc(NC(=O)COc4ccccc4[N+](=O)[O-])cc3)oc2cc1C` was run?
**A.** -0.7%

**Q.** How did the displacement turn out when `CC(=O)OC(c1c(F)c(F)c(F)c(F)c1F)c1c(F)c(F)c(F)c(F)c1F` was run?
**A.** 3%

**Q.** With `CCOc1cccc(-c2cc(C(=O)N3CCc4ccccc43)c3ccccc3n2)c1` as the molecule, how does the displacement read?
**A.** 110%
